Several values for one entry are separate records, joined by “and”; a condition that tells them apart may be missing. Equal entries are not always repeated. Inconclusive results are not listed. Activity calls are given as the source filed them. Calls come from the whole dose curve; as a rule, active = well fitted inhibition curve with a large enough effect; inconclusive = small, poorly fitted or top-dose-only effect, or effect the other way; inactive = no such curve, though single readings can be large or run the other way.

This passage reports Potency results from PubChem BioAssay AID488913 (National Center for Advancing Translational Sciences (NCATS), 2010).

This assay in a line: Confirmation Concentration-Response Assay for lipid storage modulators: for probe SAR. As to conditions: Drosophila S3 cells, BODIPY lipid droplet fluorescence, 18-24 h; series mostly up to 46.1 µM. An excerpt: NIH Molecular Libraries Probe Production Centers Network [MLPCN] NIH Chemical Genomics Center [NCGC] MLPCN Grant: 1 R03 MH085686-01 Assay Submitter (PI): Beller, Mathias; Max-Planck-Institut fur Biophysikalische Chemie NCGC Assay Overview: Storing lipids as a reservoir for energy or the anabolism of elementary metabolites is a common feature of probably all cells and is conserved from bacteria to humans. The universal cellular lipid storage organelle is the so-called lipid storage droplet (LD). Although ubiquitous, LDs share a simple structure composed of a hydrophobic core that harbors the storage lipids, which is shielded by a droplet-specific phospholipid monolayer to which proteins are attached. The current model of LD biogenesis involves an incorporation of the lipid core into the membrane leaflets of the endoplasmic reticulum (ER) followed by a subsequent budding-like maturation of a LD, which ultimately pinches off. Once released, LD volume can increase by localized lipogenesis or fusion of existing droplets. Storage lipids are re-mobilized enzymatically by lipase activity. Lipase regulation in the adipocyte is heavily studied and involves multiple components including catecholamine signaling, the LD-associated proteins Perilipin and comparative gene identification-58 (CGI-58) and at least two lipases named hormone sensitive lipase (HSL) and adipocyte triglyceride lipase (ATGL). LD regulation outside of the adipocyte is poorly understood and only few components are known. However, there is an urgent need to learn more about ectopic fat depots as mislocalized storage of lipids, for example in the liver or muscle, is an eminent health problem associated with insulin resistance or the metabolic syndrome. We developed a laser-scanning cytometer assay to enable 1,536-well screening and combined the results of the small molecules screen with an RNAi database based on lipid storage.
We dispensed 4 uL of cells at 1.25 x 10^6 cells/mL into LoBase Aurora COC 1,536-well plates (black walled, clear bottom) with a bottle-valve solenoid-based dispenser (Aurora) to obtain 5,000 cells/well. Triacsin C (Sigma-Aldrich T-4540), an inhibitor of long-chain fatty acyl CoA synthetase that blocks synthesis of triglycerides, was used as a positive control for lipid under-storage. A total of 23 nL of compound solution of different concentrations were transferred to the assay plates using a Kalypsys pin tool equipped with a 1,536-pin array containing 10-nL slotted pins (FP1S10, 0.457-mm diameter, 50.8 mm long; V&P Scientific). One microliter of oleic acid (400 uM) was added, and the plate was lidded with stainless steel rubber gasket lined lids containing pinholes. After 18-24 h incubation at 24 degree Celsius and 95% humidity, 4 uL of the dyes BODIPY 493/503 (Molecular Probes) and the Cell Tracker Red CMTPX dye (Molecular Probes) were added to the wells to stain lipid droplets and enumerate cell number, respectively. Fluorescence was detected by excitation of the fluorophores with a 488-nm laser on an Acumen Explorer (TTP Lab Tech). The total intensity in channel 1 (500-530 nm) reflected lipid droplet accumulation. Cells were detected using channel 3 (575- 640 nm) with 5-um width and 100-um depth filters. The ratio of the total intensity in PMT channel 1 over total intensity of channel 3 was also calculated. Percent activity was computed relative to an internal control (100% inhibited lipid droplet deposition due to the presence of 20 uM Triacsin C), which was added to 32 wells/plate.
Regarding `O=C(NC1CCCc2c1cnn2-c1ccc(F)cc1F)c1cnccn1` (stereo not given), the Potency is 0.25 µM (active).
Next, `Cc1cc(SCc2sc(-c3ccc(C(F)(F)F)cc3)nc2C)ccc1OCC(=O)O`: “inactive”.
Regarding `O=C(NC1CCCc2c1cnn2-c1ccc(F)cc1F)c1ccccn1` (stereo not given), the Potency was 8.7 nM (active) and 7.9 nM (active).
As to `CC(C)(C)OC(=O)NC1CCCc2c1cnn2-c1ccc(F)cc1F` (stereo not given), the Potency is 0.888 µM (active).
Consider `CCOc1ccc(CCNC(=O)CN(C)C)cc1OCC`, for which the Potency entry was “inactive”.
The figure for `O=C(NC1CCCc2c1cnn2-c1ccc(F)cc1F)c1cnsn1` (stereo not given) is 0.499 µM (active); for `CCOc1ccc(CCNC(=O)c2cc3sc(Cl)cc3n2CC)cc1OCC` it is 2.23 µM (active); for `O=C(NC1CCCc2c1cnn2-c1ccccc1F)c1ccc2ncccc2c1` (stereo not given) it is 2.23 µM (active).
With `CCOc1ccc(CCNC(=O)Cc2ccccc2)cc1OCC`, the Potency entry was “inactive”.
For the compound `CCOC(=O)C1CCN(C(C)C(=O)NC(=O)NC2CCCCC2)CC1` (stereo not given), the Potency entry was “inactive”.
Next, `O=C(NC1CCCc2c1cnn2-c1ccc(F)cc1F)c1cccc(=O)[nH]1` (stereo not given): 7.91 µM (active); `O=C(NC1CCCc2c1cnn2-c1ccc(F)cc1F)c1ccc(F)cc1` (stereo not given): 0.445 µM (active).
The figure for `CCOC(=O)C1CCN(C(=O)C2(NC(=O)Nc3ccc(F)cc3F)CCCCC2)CC1` is 0.888 µM (active); for `COc1ccc(-c2csc(NC(=O)CSc3nnc(NC4CC4)s3)n2)cc1OC` it is “inactive”; for `O=C(NC1CCCCC1)NC1(C(=O)N2CCCC2)CCCCC1` it is “inactive”.
Next, `O=C(N[C@H]1CCCc2c1cnn2-c1ccc(F)cc1F)c1ccccn1`: 7.91 µM (active); `CC1(C)CCC(c2ccc(Cl)cc2)=C(CN2CCN(c3ccc(C(=O)NS(=O)(=O)c4ccc(N[C@H](CCN5CCOCC5)CSc5ccccc5)c(S(=O)(=O)C(F)(F)F)c4)cc3)CC2)C1`: 0.996 µM (active).
As for `CCOc1ccc(CCNC(=O)c2cc3sccc3n2C(C)C)cc1OCC`, the Potency is 0.0996 µM (active).
As to `CCOc1ccc(CCNC(=O)C2COc3ccccc3O2)cc1OCC` (stereo not given), the Potency was 11.2 µM (active).
Next, `COc1ccc(CCNC(=O)c2cc3sc(C)cc3n2C)cc1OC`: 2.81 µM (active); `O=C(NC1CCCc2c1cnn2-c1ccc(F)cc1F)C1CC1` (stereo not given): 1.58 µM (active).
Take `CCOc1ccc(CCNC(=O)c2cccc(C(=O)c3ccccc3)c2)cc1OCC`: the Potency is 15.8 µM (active).
Regarding `CN(C)CC(=O)NC1CCCc2c1cnn2-c1ccc(F)cc1F` (stereo not given), the Potency entry is “inactive”.
Next, `O=C(NCCc1ccc2c(c1)OCO2)c1cc2sccc2n1Cc1ccccc1`: “inactive”; `CCOc1ccc(CCNC(=O)c2cc3sccc3n2Cc2cccc(C)c2)cc1OCC`: 0.004 µM (active).
On to `S=C(Nc1cc(Cl)ccc1Oc1ccccc1)N1CCN(c2ncccn2)CC1`, for which the Potency was 12.5 µM (active).
Next, `O=C(NC1CCCc2c1cnn2-c1ccc(F)cc1F)c1ccncc1` (stereo not given): 9.96 µM (active); `O=C(NC1CCCc2c1cnn2-c1ccc(F)cc1F)c1ccn[nH]1` (stereo not given): 2.81 µM (active); `CCn1c(C(=O)NCCc2ccc(OC)c(OC)c2)cc2sc(Cl)cc21`: 9.71 µM (active).
Next, `O=C(NC1CCCc2c1cnn2-c1ccccc1F)c1cccc2nccnc12` (stereo not given): 2.74 µM (active); `CCOc1ccc(CCNC(=O)c2cc3sccc3n2Cc2ccccc2)cc1OCC`: 0.0353 µM (active); `O=C(Cc1cccs1)Nc1nc(-c2ccc3c(c2)CCC3)cs1`: “inactive”.
For `COc1ccc(-n2ncc3c2CCCC3NC(=O)c2cnc(C)cn2)cc1` (stereo not given), the Potency is 1.58 µM (active).
Consider `CCOc1ccc(CCNC(=O)c2cc3sccc3n2C)cc1OCC`, for which the Potency was 0.499 µM (active).
In the case of `CCOc1ccc(CCNC(C)=O)cc1OCC`, the Potency entry is “inactive”.
Regarding `COc1ccc(CCNC(=O)c2cc3sccc3n2Cc2ccc(F)cc2)cc1OC`, the Potency was 0.499 µM (active).
Next, `CCOc1ccc(CCNC(=O)c2cc3c(s2)CCC3)cc1OCC`: 0.56 µM (active); `COc1ccc(-c2csc(NC(=O)Cc3cccs3)n2)cc1`: 25 µM (active).
The figure for `CCOC(=O)C1CCN(C(=O)C(C)(C)NC(=O)Nc2ccccc2Cl)CC1` is 0.628 µM (active); for `COc1ccc(CCNC(=O)c2cc3sccc3n2Cc2ccccc2)cc1OC` it is 0.315 µM (active).
